Assay outcomes (PubChem BioAssay)
A selection: hits, their analogues and other compounds. The true share with any hit is near 12%.
Sm TGR block – inhibitors of Schistosoma mansoni thioredoxin glutathione reductase; purified TGR, DTNB reduction, TNB absorbance 405 nm; Potency, µM (series often up to 114 µM), for the others: at the top dose activity change, negative = inhibition, actives largely listed as inhibitors; 3% of 360,000 active; AID 485364; active = well fitted inhibition curve with a large enough effect; inconclusive = small, poorly fitted or top-dose-only effect; inactive = no such curve, though single readings can be large or run the other way; note: potency is the fitted concentration of half-maximal effect; % is set by controls: 0 for no effect and ±100 for the full control effect; nearly all actives have a fitted effect of over 60% in size
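Kinetic colorimetric format: TGR-catalysed, NADPH-driven DTNB reduction monitored via TNB absorbance. Enzyme dispensed at 20 nM; compound exposure 15 min at room temperature before reaction start.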
Cycloheximide cs – counter-screen hit for Shiga toxin inhibitors, cycloheximide. max response, %. 12% of 300,000 active. cell reporter, cycloheximide protein synthesis inhibition counterscreen; in the data active = max response mostly above about 13%, no sharp cut-off; inactive = mostly below about 14%; note: read at 38.3 µM for the half of the compounds with a filed dose; 0% is about no effect
Shiga inhibitor – blocks Shiga toxin action in Vero cells | inhibition, % at 38.7 µM | Vero cells, Shiga toxin protein synthesis inhibition reporter | 9.2% of 290,000 active; in the data active = inhibition mostly above about 28%, no sharp cut-off; inactive = mostly below about 43%; note: 0% is about no effect
FMDV inh – foot and mouth disease virus antiviral activity | FMDV antiviral cell-based qHTS | 1.2% of 410,000 active | AID 1159524 | Potency, µM (top dose mostly 57.9 µM), without a hit: top-dose activity change, negative = inhibition, actives largely listed as inhibitors; calls by dose curve; tested in HEK293T cells; note: read-out not given here; potency is the fitted concentration of half-maximal effect; % is set by controls: 0 for no effect and ±100 for the full control effect; nearly all actives have a fitted effect of over 45% in size
The depositor's hits bear a star; ? = inconclusive; · = not tested or not shown.

SMILES | Sm TGR block | Cycloheximide cs | Shiga inhibitor | FMDV inh
CC(C)OCCCNC(=O)c1ccc(NC(=O)C2=CSCCO2)cc1 | 2% | 1 | 5 | 3%
Cc1ccc(-c2nc3ncccc3o2)cc1N | -8% | 49* | 62* | 58%
O=C(Nc1cc(C(F)(F)F)cc(C(F)(F)F)c1)c1cc(Cl)ccc1O | · | -6 | -3 | ?
O=C(Nc1ccccc1C(=O)N/N=C/c1ccc(O)cc1)c1ccccc1 | 2% | 29* | 31 | -57%
COc1cccc(NC(=O)c2sc3nc(N4CCOCC4)c4c(c3c2N)CCCC4)c1 | -26% | 25* | 30* | 0%
Cc1ncc(C(=O)Nc2ccccc2)[nH]1 | · | · | · | 44%
CC(C)(C)C1CCc2sc(-c3nnc(CCl)o3)cc2C1 (stereo not given) | ? | 32* | 72* | -22%
O=C(c1cccc(-c2cccc3nccn23)c1)N1CCOCC1 | · | · | · | -1%
CN1CCN(Cc2ccc(OCc3ccccc3)cc2)CC1 | -2% | 27* | 94* | 29%
Cc1cccc(-c2nc(-c3ccncc3)no2)c1 | 6% | 40* | 133* | 34%
Cc1ccc(O)c(NC(=S)NC(=O)CC(C)C)c1 | 8% | 59* | 61* | 35%
CCN(CC)c1ccc(/C=N/Nc2nn[nH]n2)cc1 | -33% | 7 | 26 | 11%
Cc1ccc2c(=O)cc(C(=O)Nc3cccc(C(F)(F)F)c3)oc2c1C | -1% | · | · | -14%
COc1ccccc1CNC(=O)Cn1c(-c2cccs2)cc2cc(F)ccc21 | 0% | · | · | -3%
CCOC(=O)CNC(=O)c1cc2c(=O)n3cccc(C)c3nc2n1C | -6% | · | · | 11%
O=C(c1ccccc1-c1nc2ccccc2[nH]1)N1CCCCC1 | -1% | 1 | 2 | 14%
CCC(O)c1cc2c(cc1NC(=O)c1cccc(Br)c1)OCCO2 (stereo not given) | 0% | · | · | -11%
CCN(CC)CCCNC(=O)C1CCN(S(=O)(=O)CC)CC1 | 0% | · | · | -7%
COc1ccc(CNS(=O)(=O)c2ccc(C)cc2)cc1 | · | -6 | -3 | 12%
CC1(C)CC(=O)c2c(noc2-c2ccccc2)C1 | 4% | 31* | 58* | 30%
Cc1ccc(Nc2nc(N3CCOCC3)nc(N3CCOCC3)n2)cc1 | 7% | 14* | -3 | -1%
COc1ccc(CN2C(=O)C(NC(=O)c3ccccc3C)(C(F)(F)F)N=C2c2ccccc2)cc1 (stereo not given) | -3% | · | · | -23%
COc1ccc(N2CC(NC(=O)COc3ccccc3F)CC2=O)cc1OC (stereo not given) | 6% | · | · | -1%
O=C(CS(=O)(=O)c1cccc2nsnc12)NCc1ccc(Cl)cc1 | -16% | · | · | -16%
CCOC(=O)C1CCCN(c2ncnc3c2cnn3-c2ccc(Cl)cc2)C1 (stereo not given) | -2% | 17* | 24 | ?
SMILES | Sm TGR block | Cycloheximide cs | Shiga inhibitor | FMDV inh
Oc1ccccc1C1Nc2cccc3cccc(c23)N1 | 18µM* | 11 | 29 | -19%
CCCCCCN1C(=O)C(O)=C(C(C)=O)C1c1ccccc1[N+](=O)[O-] (stereo not given) | · | 3 | 23 | -21%
COc1cccc2c(=O)n(CC(=O)Nc3ccccc3F)ccc12 | 0% | 27* | 23* | ?
Cc1occc1C(=O)Nc1sc2c(c1C(N)=O)CCCCC2 | ? | 29* | 62* | 14%
Cc1cc(NC(=O)c2cc(-c3cccc(Cl)c3)on2)nn1Cc1ccc(Cl)cc1 | 1% | · | · | ?
CC(=O)NCCC(=O)NCc1ccc(F)cc1 | -1% | -2 | -6 | 12%
CCOC(=O)c1ccc(-c2ccc(/C=N/NC(=O)CN(c3ccccc3Cl)S(C)(=O)=O)o2)cc1 | -1% | 14* | 5 | ?
Cc1cccc(C(=O)Nc2ccccc2SCC(=O)Nc2ccc(C)c(Cl)c2)c1 | 7% | 22* | 17 | 1%
NC(=O)c1c(NC(=O)CN2C(=O)CCC2=O)sc2c1CCCCC2 | 3% | -2 | 17 | -5%
CCc1ccc(OCC(=O)Nc2ccc3c(c2)OCCO3)cc1 | 20% | 27* | 30 | 25%
Cc1ccc(NC(=O)c2nnn(-c3cc(C)cc(C)c3)c2N)cc1 | 6% | 38* | 130* | -5%
O=C(c1ccc2c(c1)N(Cc1ccc(Cl)cc1)C(=O)c1ccccc1S2(=O)=O)N1CCCCCC1 | -4% | · | · | 6%
CSc1ccccc1OCc1cc(C(=O)N(C)Cc2cc(C)[nH]n2)no1 | 4% | 28* | 63 | 13%
COCCn1c(-c2ccc(SC)cc2)nc2c1c(=O)[nH]c(=O)n2CC(C)C | 25% | 24* | 25 | 24%
O=C(Nc1cnc(N2CCN(c3ccccc3)CC2)c(C(=O)O)c1)c1cccs1 | ? | · | · | -13%
Cc1ccc(OCC(=O)Nc2ccc(OCc3cc(=O)n4ccsc4n3)cc2)cc1 | 8% | · | · | -19%
O=[N+]([O-])c1ccc(S(=O)(=O)c2cccc(C(F)(F)F)c2)nc1 | · | · | · | 18µM*
Brc1cccc(C2Nc3cccc4cccc(c34)N2)c1 | 11µM* | -2 | -7 | -14%
O=C(Nc1cccnc1)c1ccc(-c2ccccc2)cc1 | -4% | 33* | 72* | 40%
CCN(CC)C(=O)c1cc2c(=O)c3cc(Cl)ccc3oc2nc1C | · | 14 | 14 | 46%
CCOC(=O)c1cc(-c2cccs2)nc2c1c(C)nn2-c1ccccn1 | 0% | 4 | -4 | -14%
S=C1CSc2ccccc2N1 | 4% | 11 | 29 | 2%
Cc1ccc(C(=O)Nc2scc(-c3ccccc3)c2C(=O)O)cc1 | · | · | · | -25%
CCc1ccc(NC(=O)c2onc(C)c2Cl)cc1 | 0% | 59* | 56* | 0%
C/C(=N\NC(=O)c1ccn(C)n1)c1ccc(NC(=O)C2CCC2)cc1 | 0% | 27* | 56* | ?
SMILES | Sm TGR block | Cycloheximide cs | Shiga inhibitor | FMDV inh
CC(C)C(=O)NCC1CCC2(CCN(Cc3ccc(-c4ccccc4Cl)o3)CC2)O1 (stereo not given) | · | · | · | -1%
COc1ccc(-c2c(C)c3ccc(O)cc3oc2=O)cc1OC | -8% | 1 | 8 | 15%
Cc1ccccc1CCN(C(=O)CN1C(=O)c2ccccc2S1(=O)=O)C(C(=O)NCC1CCCO1)c1ccncc1 (stereo not given) | -2% | -2 | -9 | 23%
COc1ccc(C(=O)OCC(=O)NCc2ccco2)cc1OC | 35µM* | 1 | 13 | -14%
COC(=O)c1ccc(NC(=S)Nc2ccc3ccccc3c2)cc1 | -32% | -1 | 17 | 31%
O=C(N/N=C/c1cccs1)c1ccc2ncccc2c1 | 1% | 18 | 46* | 19%
COc1cc(NC(=O)c2ccnc(N)c2)cc(C(=O)Nc2cccc(C(F)(F)F)c2)c1 | -9% | -1 | 2 | -7%
CC1(C)Cc2nc3sc(C(=O)O)c(N)c3cc2CS1 | 2% | 8 | 54 | ·
Clc1cc(Cl)c2nc(N3CCOCC3)sc2c1 | 2% | 31* | 51* | 30%
COc1ccc(/C=N/n2c(C)nnc2C)c(OC)c1OC | -1% | 6 | 68* | 22%
